An excerpt weighted towards active compounds, which were near 11% of everything screened.
HPGD inh – HPGD (human) dehydrogenase inhibition. purified HPGD, NADH fluorescence kinetic, PGE2 substrate. Potency, µM, inactives show at the top dose activity change, negative = inhibition, usual class: inhibitors. hit rate 4.3% among 150,000. P15428. AID 894; active = well fitted inhibition curve with a large enough effect, not every such curve was filed as active; inconclusive = small, poorly fitted or top-dose-only effect, or another doubt; inactive = no such curve, though single readings can be large or run the other way; note: potency is the fitted concentration of half-maximal effect; % is set by controls: 0 for no effect and ±100 for the full control effect
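NADH formation kinetics: reaction with 30 uM PGE2 and 1 mM NAD+ (final), 20 nM enzyme, Tris-HCl pH 8 with Tween 20, after 15 min compound preincubation at room temperature. Fluorescence change, last versus first of five reads.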
ALDH1A1 block – ALDH1A1 (human) enzyme inhibition; P00352; Purified ALDH1A1, NADH fluorescence, propionaldehyde substrate; AID 1030; Potency, µM (titrated, usually from 75.3 µM), inactives show at the highest dose activity, negative = inhibition, most hits filed as inhibitors; hit rate 7.3% among 220,000; active = well fitted inhibition curve with a large enough effect, not every such curve was filed as active; inconclusive = small, poorly fitted or top-dose-only effect, or another doubt; inactive = no such curve, though single readings can be large or run the other way;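 note: potency is the fitted concentration of half-maximal effect; plate controls were no enzyme wells and a reference inhibitor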
Target sequence (P00352 whole entry, looked up): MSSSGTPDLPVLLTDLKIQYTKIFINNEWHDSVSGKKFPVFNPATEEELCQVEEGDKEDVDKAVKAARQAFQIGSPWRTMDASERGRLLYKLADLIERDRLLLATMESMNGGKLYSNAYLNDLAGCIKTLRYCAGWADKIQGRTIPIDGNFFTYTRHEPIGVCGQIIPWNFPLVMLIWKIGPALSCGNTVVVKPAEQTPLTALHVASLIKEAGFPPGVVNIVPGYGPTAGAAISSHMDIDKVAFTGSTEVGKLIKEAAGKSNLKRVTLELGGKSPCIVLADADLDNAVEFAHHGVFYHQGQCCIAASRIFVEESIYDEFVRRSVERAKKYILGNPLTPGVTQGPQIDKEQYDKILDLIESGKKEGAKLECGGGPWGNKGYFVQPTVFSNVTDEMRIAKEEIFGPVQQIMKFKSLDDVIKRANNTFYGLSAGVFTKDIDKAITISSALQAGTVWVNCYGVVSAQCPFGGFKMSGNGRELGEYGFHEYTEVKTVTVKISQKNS
HttQ103 aggreg – inhibitors of mutant huntingtin aggregate formation in PC12 cells; Potency, µM (doses to about 46.1 µM), without a hit: at the highest dose activity change, negative = inhibition, hits mostly inhibitors; PC12 HttQ103-GFP aggregates, Acumen cytometry, 40 h; hit rate 1.1% among 220,000; note: potency is the fitted concentration of half-maximal effect; % is set by controls: 0 for no effect and ±100 for the full control effect; nearly all actives have a fitted effect of over 60% in size
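Multiplexed with ATP-based cell death, this channel scores GFP aggregates in PC12 cells expressing inducible HTTex1-Q103-GFP. Induction used 100 nM tebufenozide; compounds were tested in concentration series.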
CBFb-RUNX1 inh – inhibitors of human CBF-beta and RUNX1 interaction; AlphaScreen CBFb-His/RUNX1-biotin binding, biochemical; AID 1477; Potency, µM (highest dose often 59.8 µM), for inactives: at the highest dose activity, negative = inhibition, actives largely listed as inhibitors; 230,000 tested, under 10 active; Q01196+Q13951; note: % of control where 0% means no effect
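CBFb-His/RUNX1-biotin, 30 nM each, preincubated 20 min RT; compound 15 min RT; Ni + streptavidin beads 50 ng each, 90 min RT; AlphaScreen read.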
HTT ATP protect – Huntington cell model cytoprotection by ATP luminescence; PC12 HTT-Q103 induced, cytoprotection, ATP luminescence, 40 h; AID 1471; hit rate 0.14% among 230,000; Potency, µM (doses to about 56.4 µM), for inactives: cytoprotection (ATP increase), usual class: activators; note: potency is the fitted concentration of half-maximal effect; % of control where 0% means no effect; nearly all actives have a fitted effect of over 45% in size
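Rat PC12, Q103 Htt exon1-GFP fusion, ecdysone promoter; tebufenozide inducer 100 nM final; compound titration; qHTS, 1500 cells/well; ATPlite luminescent read.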
PNC inhibitor – perinucleolar compartment assembly inhibition; PC3M PTB-GFP, PNC prevalence imaging, 16 h; active compounds read low; activity change (PNC), negative = inhibition, % at 10 µM; hit rate 3.1% among 140,000;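 active = readout at or below -70, meaning at least 70% loss of cells showing the perinucleolar compartment, a nuclear body marking cancer cells; inconclusive = readout between -30 and a set limit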;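 note: plate controls were DMSO wells for no effect and camptothecin positive control wells for full effect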
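Compounds are pinned in duplicate onto adhered PC3M cells stably expressing GFP-tagged PTB and incubated 16 h at 37 C. Cells are then fixed, nuclei stained with Hoechst, and PNC-positive cells counted.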
Numbers without * were called inactive; u = inconclusive; x = no result shown; [ ] = dose if it differs, or a comment. Unless noted, calls come from the whole dose curve; as a rule, active = well fitted curve in the direction sought with a large enough effect; inconclusive = small, poorly fitted or top-dose-only effect, or another doubt; inactive = no such curve, though single readings can be large; an effect the other way counts as inactive or inconclusive.

SMILES	HPGD inh	ALDH1A1 block	HttQ103 aggreg	CBFb-RUNX1 inh	HTT ATP protect	PNC inhibitor
COC(=O)c1sc(SC)c2c1CC(C)(C)C/C2=N/O	x	-1.0%	-32.5%[9.22 µM]	5.9%	-21.2%[10 µM]	x
O=C(c1ccccc1)c1cccs1	x	4.8%	25.1%	1.1%	19.3%	x
CCc1c(C)sc(NC(=S)Nc2cccnc2)c1C(=O)OC	x	9.46µM*	9.4%[9.22 µM]	1.0%	7.3%[10 µM]	x
CC(C)C(c1nnnn1Cc1ccccc1)N1CCc2ccccc2C1 (configuration not stated)	-16.4%	10µM*	-5.8%	0.9%	-3.1%	-12.8
Oc1cccc(-c2nc3ccccc3s2)c1	-12.2%	-7.1%	-11.6%	8.2%	-151.8%[0.074 µM]	u
CN(C)S(=O)(=O)c1cccc(NC(=O)COC(=O)/C=C/c2ccc(Br)o2)c1	x	8.91µM*	-3.8%[9.22 µM]	-28.2%	8.8%[10 µM]	x
COc1ccc(CCNC(=O)C(=O)NCc2ccc(C)cc2)cc1OC	-11.1%	3.16µM*	0.7%	6.0%	0.8%[10 µM]	u
COC(=O)[C@@]1(Cc2ccccc2)[C@H]2c3cc(C(=O)N(C)C)n(Cc4ccc(S(C)(=O)=O)cc4)c3C[C@H]2CN1C(=O)c1ccccc1	-9.2%	-9.3%	x	4.3%	-32.8%	x
COc1ccc(NC(=O)CSc2nnc(Cc3cccs3)n2-c2ccc(C)cc2)cc1	-5.7%	15.8µM*	27.5%	1.0%	11.5%	33.7
Cc1cccn2c(=O)c3cc(C(=O)NCCc4ccccc4)c(=N)n(CCCn4ccnc4)c3nc12	x	5.62µM*	u	-11.2%	-85.3%	38.5
O=C1N2CCCc3cccc(c32)C12Nc1ccccc1S2 (configuration not stated)	-16.6%	14.1µM*	0.8%	-12.1%	-4.5%	10.2
COc1ccc(OC)c(NC(=O)CS(=O)(=O)c2ccccc2)c1	5.4%	u	-5.3%	1.3%	-3.8%	-4.3
Cc1ccc(O)c(-c2cc(C(F)(F)C(F)F)[nH]n2)c1	15.8µM*	16.9%	u	-2.3%	-5.5%	-7.3
CCC(C)[C@H](Nc1nc(-c2ccccc2)nc2c1oc1ccccc12)C(=O)O (some centres not stated)	-6.1%	0.794µM*	5.7%	-0.3%	-23.4%	76.0
Cc1cc(=O)oc2cc(OCC(=O)N3CCc4ccccc4C3)ccc12	u	u	11.5%	-3.9%	-5.3%	-9.8
Cc1ccc(C(=O)N2CCN(C3c4cccc5cccc(c45)C3NS(=O)(=O)c3ccccc3)CC2)cc1 (configuration not stated)	-6.3%	22.4µM*	-29.2%	-16.5%	-74.6%	-19.7
CCC1=C2CC[C@H]3C(=O)N(CC)C(=O)[C@H]3[C@H]2[C@@]2(Cc3ccccc3)C(=O)N(CCOC)C(=O)N2C1=O	1.0%	-2.2%	x	-3.0%	-19.9%	x
COc1ccc(CC(=O)Nc2ccc(-c3noc(-c4cc(OC)c(OC)c(OC)c4)n3)cc2)cc1	u	-5.8%	-13.6%	0.9%	1.9%[10 µM]	-100.0*
COc1ccc(NC(=O)CN2CCC3(O)CCCCC3C2c2ccccc2OC)cc1 (configuration not stated)	-0.4%	4.9%	4.3%	4.9%	-18.3%	15.5
Cc1ccc(SCC(=O)N2CCc3ccccc32)cc1	-11.4%	9.7%	0.0%	2.4%	4.7%[10 µM]	-26.3
Cc1ccccc1-c1ccc2ncnc(N(C)Cc3ccco3)c2c1	x	3.6%	x	x	12.7%	x
O=C(Nc1ccc(NC(=S)NC(=O)c2cccs2)cc1)c1ccccc1	-8.8%	u	7.2%	5.9%	28.3%[10 µM]	18.9
CC1=C(/C=C/C(=C/C=C/C(C)=C/C(=O)O)c2ccc(C)cc2)C(C)(C)CCC1	-18.8%	u	x	-23.2%	37.8%	x
O=C(CCc1ccc(O)c(O)c1)NNC(=S)Nc1ccc(Br)cc1Cl	x	25.1µM*	u	-0.4%	-34.2%	x
O=C(NCCN1CCOCC1)C1CCN(S(=O)(=O)N2CCCCC2)CC1	-8.5%	u	8.9%	8.4%	-0.9%	-4.9
